About 83,000 compounds went through this panel and 20% of them were active in at least one assay; those are over-represented in the sample as a whole.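 Compound tested at a single concentration for 48 hours in 96-well plates; a percent growth value below 10 was scored as active.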 The source made the active and inactive calls.
Assays:
Assay in all cases: NCI-60 one-dose screen, 48 h (100 = growth as untreated, 0 = no growth, -100 = all killed)
NCI-H226 lung = conditions: 10 µM
NCI-H322M lung = conditions: 10 µM
HOP-62 NSCLC = conditions: 10 µM
NCI-H460 lung = conditions: 10 µM
786-0 renal = conditions: 10 µM
COLO 205 colon = conditions: 10 µM
DU-145 prostate = conditions: 10 µM
SF-268 CNS = conditions: 10 µM
SF-295 CNS = conditions: 10 µM
SF-539 CNS = conditions: 10 µM
HCT-15 colon = conditions: 10 µM
SNB-75 CNS = conditions: 10 µM
SNB-19 CNS = conditions: 10 µM
U251 CNS = conditions: 10 µM
PC-3 prostate = conditions: 10 µM
EKVX NSCLC = conditions: 10 µM
UO-31 renal = conditions: 10 µM
ACHN renal = conditions: 10 µM
HL-60(TB) leukemia = conditions: 10 µM unless noted
CCRF-CEM leukemia = conditions: 10 µM

Measured: growth

C[C@@H]1CCC/C=C/[C@H]2C[C@@H](O)C[C@@H]2[C@@H](O)/C=C/C(=O)O1
inactive: NCI-H460 lung 18.2% | DU-145 prostate 28.4% | SF-268 CNS 17.6% | SF-295 CNS 21.6% | SF-539 CNS 31.7% | HCT-15 colon 11.2% | SNB-75 CNS 47% | SNB-19 CNS 30.2% | U251 CNS 17.6% | PC-3 prostate 19.5% | EKVX NSCLC 11.5% | CCRF-CEM leukemia 12.3%
active: NCI-H226 lung 7.32% | NCI-H322M lung 6.35% | HOP-62 NSCLC 1.72% | 786-0 renal -31.4% | COLO 205 colon -84.3% | UO-31 renal 6.57% | ACHN renal 9.31% | HL-60(TB) leukemia -22.7%

CN1C(=O)[C@]23SSC1(C)C(=O)N2[C@H]1Nc2ccccc2C1([C@@]12c4ccccc4N[C@@H]1N1C(=O)C4(C)SS[C@]1(C(=O)N4C)[C@H]2O)[C@@H]3O (some centres undefined)
active: NCI-H226 lung -96.6% | NCI-H322M lung -74.2% | HOP-62 NSCLC -91% | NCI-H460 lung -87.4% | 786-0 renal -99.1% | COLO 205 colon -88.9% | DU-145 prostate -94.1% | SF-268 CNS -86.5% | SF-295 CNS -80.2% | SF-539 CNS -91.3% | HCT-15 colon -45.4% | SNB-75 CNS -85.8% | SNB-19 CNS -99.4% | U251 CNS -97.5% | PC-3 prostate -79.9% | EKVX NSCLC -97.4% | UO-31 renal -100% | ACHN renal -98.8% | CCRF-CEM leukemia 1.4%

CC(C)=CCc1c2c(c(O)c3c1O[C@]14C(=C[C@@H]5C[C@H]1C(C)(C)O[C@@]4(C/C=C(/C)C(=O)O)C5=O)C3=O)C=CC(C)(C)O2
active: NCI-H226 lung -2.64% | NCI-H322M lung -84.9% | HOP-62 NSCLC -71.1% | NCI-H460 lung -67.4% | 786-0 renal -82.7% | COLO 205 colon -79.8% | DU-145 prostate -100% | SF-268 CNS -75.1% | SF-295 CNS -64.5% | SF-539 CNS -38.9% | HCT-15 colon -72.5% | SNB-75 CNS -62.3% | SNB-19 CNS -50.9% | U251 CNS -87.7% | PC-3 prostate -37.8% | EKVX NSCLC -62.3% | UO-31 renal -76% | ACHN renal -82.6% | HL-60(TB) leukemia -33.7% | CCRF-CEM leukemia -1.96%
